# Assay outcomes: PubChem, several laboratories
# BJeLR viability: MLPCN primary cell-based screen for lethality selective to Ras in HRASV12 cells; BJeLR (HRASV12) viability, CellTiter-Glo ATP luminescence, 48 h; actives 0.17% (n = 300,000); inhibition, % (test concentration not listed); in the data active means inhibition above about 50%
# Rv3671c protease: Rv3671c serine protease inhibitors, primary screen, biochemical, fluorescence polarization, M. tuberculosis H37Rv. P9WHR9. inhibition, % at 5.96 µM. actives 0.048% (n = 320,000). AID 2606, 2010; in the data active means inhibition above about 38%;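 further: extracellular domain of Rv3671c used as enzyme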
# UGM FP inh: M. tuberculosis UGM enzyme inhibitors, primary screen, biochemical, fluorescence polarization, single point | inhibition, % at 10 µM | actives 0.06% (n = 320,000) | UDP-galactopyranose mutase (Mycobacterium tuberculosis (strain ATCC 25618 / H37Rv)), … | purified UGM, fluorescence polarization probe displacement; in the data active means inhibition above about 10%, passing the limit was not always enough
# Target sequence (P9WIQ1 whole entry, looked up): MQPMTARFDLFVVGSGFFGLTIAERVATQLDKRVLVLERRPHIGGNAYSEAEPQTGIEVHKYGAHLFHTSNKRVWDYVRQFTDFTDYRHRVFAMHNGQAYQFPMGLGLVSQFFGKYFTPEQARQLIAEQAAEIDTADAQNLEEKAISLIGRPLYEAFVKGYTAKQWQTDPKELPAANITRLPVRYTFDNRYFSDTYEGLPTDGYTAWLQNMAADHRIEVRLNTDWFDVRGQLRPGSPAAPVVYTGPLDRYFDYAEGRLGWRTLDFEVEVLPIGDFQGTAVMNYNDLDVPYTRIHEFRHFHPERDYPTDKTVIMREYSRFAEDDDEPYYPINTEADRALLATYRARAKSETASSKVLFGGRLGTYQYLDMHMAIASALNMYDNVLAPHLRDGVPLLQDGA
# FadD28 FP inh: inhibitors of FadD28 bisubstrate probe binding, primary screen, biochemical, fluorescence polarization, single point; inhibition, % at 12.5 µM; actives 0.22% (n = 360,000); AID 588549, 2011; in the data active means inhibition above about 8.5%, passing the limit was not always enough
# PrP UTR inh: inhibition of PrP 5' UTR reporter expression; actives 0.35% (n = 340,000); AID 488862, 2010; inhibition, % (concentration not given with the values); cell-based PrP 5' UTR mRNA reporter, plate reader; in the data active means inhibition above about 52%
# RecA splice inh: Mtb RecA intein splicing inhibitors, primary screen, biochemical, fluorescence, HTS; cell-free RecA intein splicing; actives 0.75% (n = 290,000); Protein RecA (Mycobacterium tuberculosis (strain ATCC 25618 / H37Rv)), P9WHJ3; inhibition, % (concentration not given with the values); in the data active means inhibition above about 30%
# GFP chromophore: counter-screen: blocks GFP chromophore formation, dose response, counter-screen, biochemical, fluorescence, homogeneous; actives 83% (n = 2,100); cell-free GFP chromophore formation; shares compounds with RecA splice inh; EC50, µM; call rule not given here
# Hits are given with their value; – = inactive; ? = inconclusive; · = no result shown. Shown are actives, neighbours in structure and some others; about 1.3% of the full set was active somewhere.
SMILES,BJeLR viability,Rv3671c protease,UGM FP inh,FadD28 FP inh,PrP UTR inh,RecA splice inh,GFP chromophore
COc1ccc(C=C(c2nc3ccccc3s2)c2nc3ccccc3s2)cc1O,–,–,–,–,–,60,–
O=C(c1ccco1)N1CCN(C2CN(Cc3ccc([N+](=O)[O-])cc3)S(=O)(=O)C2)CC1 (configuration not stated),·,·,·,–,·,·,·
Cc1ccc(N2C(=O)C(Cl)=C(N3CCOCC3)C2=O)cc1Cl,–,–,–,–,–,74,?
CC(=O)Oc1ccc(C23CC4CC(CC(C4)C2)C3)cc1C(=O)O,–,–,–,·,·,–,·
O=C(Nc1cccnc1)OC1CCCC1,–,–,–,–,–,–,·
COC(=O)c1ccc(-c2ccc(C(c3c(C)[nH][nH]c3=O)c3c(C)[nH][nH]c3=O)o2)cc1,–,–,–,–,–,95,0.65
COc1ccc(C(O)c2nc(-c3cc(F)cc(Cl)c3)cs2)cc1 (configuration not stated),·,·,·,–,·,·,·
CC(C)(C)Nc1nc(Cl)nc(N(C#N)CN2C(=O)c3ccccc3S2(=O)=O)n1,–,–,–,–,–,50.6,39.4
COc1ccc(/C=C2\SC(=S)N(NC(=O)c3ccncc3)C2=O)cc1OC,–,–,–,·,·,–,·
COc1cccc(C(O)c2nc(-c3ccccc3)cs2)c1 (configuration not stated),·,·,·,–,·,·,·
COc1ccc(S(=O)(=O)Nc2cccc3ccc(O)cc23)cc1,–,–,–,–,–,–,·
CCc1nc2c(OCC(=O)c3ccc(F)cc3)cccn2c1N(C)C(=O)C(C)C,·,·,·,–,·,·,·
Cc1[nH][nH]c(=O)c1C(c1ccc(-c2ccccc2C(=O)O)o1)c1c(C)[nH][nH]c1=O,–,–,–,–,–,96,0.49
O=C1C(Cl)=C(N2CCCCC2)C(=O)C(Cl)=C1c1cnc(N2CCCCC2)s1,–,·,·,–,–,35,0.45
CC(=O)Nc1ccc(-c2ccnc3c2CC(C)(C(=O)Nc2ccc(C(C)C)cc2)O3)cc1 (configuration not stated),·,·,·,–,·,·,·
Cn1cnc([N+](=O)[O-])c1S(=O)(=O)c1ccc(Cl)cc1,–,·,·,–,–,61,39
COc1ccc(-c2cc(C(F)(F)F)nc(S(C)(=O)=O)n2)cc1,–,–,–,–,–,72,14
COc1ccc(OC)c(NC(=O)Nc2nnc([C@H]3C[C@H](O)[C@@H](CO)O3)s2)c1,·,·,·,–,·,·,·
COc1ccc(S(=O)(=O)Nc2c(O)ccc3ccccc23)cc1OC,–,–,–,–,–,96,4.6
O=C(NCCCc1ccccc1)c1cccc(NC(=O)C2CCCC2)c1,·,·,·,–,–,·,·
COc1ccc(Cl)cc1-c1cc(C(=O)N[C@H](C)c2ccccc2)[nH]n1,·,·,·,–,·,·,·
CCOC(=O)C1=C(c2ccccc2)O/C(=C(\C(=O)OC)C(F)(F)F)S1,–,–,–,–,–,–,·
CC(C)NC(=S)NC(c1ccccc1)(c1ccccc1)c1ccccc1,–,–,–,–,–,31.6,–
Cc1ccc(Cn2c(C(C)Nc3nc(-c4ccc(Cl)c([N+](=O)[O-])c4)cs3)nc3cc(C(F)(F)F)ccc32)cc1 (configuration not stated),–,–,–,–,–,–,·
CC(C)C[C@H]1CNC(=S)N1C[C@H]1CCCN1C[C@H](Cc1ccccc1)N1C[C@H](Cc2ccc(O)cc2)N(CCc2ccccc2)C1=S,·,·,·,–,·,·,·
Cc1ccc(C(=O)NC(=S)c2c(C)cc3ccccn23)cc1,·,·,·,–,·,·,·
Cc1cc(C)nc(NN2C(=O)/C(=C/c3ccc(O)cc3)SC2=S)n1,–,–,–,–,·,–,·
CCSc1cc(C2C(C#N)=C(N)Oc3n[nH]c(C)c32)c(C)o1 (configuration not stated),–,–,–,–,–,76.7,14.7
